What all share (experiment): DAPPL (digital affinity profiling via proximity ligation, sequencing); 10 mM Tris-HCl pH 7.5, 50 mM NaCl, 1 mM DTT, 4% glycerol, room temperature, 30 min; GST-TFs on glutathione beads, 16-mer random dsDNA library, 0.1% formaldehyde crosslink after washing; high values mean tight binding
The target of one assay is T1, FEV (Homo sapiens, UniProt Q99581 1-238).
T1 sequence: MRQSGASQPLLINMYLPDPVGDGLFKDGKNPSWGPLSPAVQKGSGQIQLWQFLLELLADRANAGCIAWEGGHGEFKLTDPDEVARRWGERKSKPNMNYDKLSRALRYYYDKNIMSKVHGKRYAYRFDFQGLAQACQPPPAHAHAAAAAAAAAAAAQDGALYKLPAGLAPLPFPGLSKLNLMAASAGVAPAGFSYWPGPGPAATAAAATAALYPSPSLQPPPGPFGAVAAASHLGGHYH
The following applies: protein: recombinant; tags: N-terminal GST; dsDNA, one strand shown. In a few lines:
(§1)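 Human transcription factors fused to GST were expressed in yeast, captured on glutathione beads, given DNA barcodes and pooled with a GST-only negative control. Pools were incubated with 200 nmole of a 16-mer random double-stranded DNA library in Tris/NaCl/DTT/glycerol buffer at room temperature for 30 min. They were then washed, crosslinked with 0.1% formaldehyde, proximity-ligated (BsaI/T4 ligase, 1 h, 37 °C), PCR-amplified and sequenced on an Illumina NextSeq500. Binding signal is each 6-mer's read frequency for a factor divided by its frequency for the GST control.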

The next assay concerns the target ETV5 (Homo sapiens, UniProt P41161 1-510). The following applies: protein: recombinant; tags: N-terminal GST; dsDNA, one strand shown. The procedure, abridged:
as §1

In a further assay the target is HSF1 (Homo sapiens, UniProt Q00613 1-529). The following applies: protein: recombinant; tags: N-terminal GST; chain copies: 3; dsDNA, one strand shown. In a few lines:
as §1

For another assay, the target named is T2, SPIC (Homo sapiens, UniProt Q8N5J4 1-248).
T2 sequence: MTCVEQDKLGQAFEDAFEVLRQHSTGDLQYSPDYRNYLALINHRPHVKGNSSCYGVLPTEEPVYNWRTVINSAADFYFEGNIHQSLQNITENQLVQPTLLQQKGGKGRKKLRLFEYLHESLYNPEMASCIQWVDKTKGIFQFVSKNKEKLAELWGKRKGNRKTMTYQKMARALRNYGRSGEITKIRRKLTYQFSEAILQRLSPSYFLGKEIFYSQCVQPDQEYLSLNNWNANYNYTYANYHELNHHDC
As to conditions: protein: recombinant; tags: N-terminal GST; dsDNA, one strand shown. In a few lines:
as §1

The next assay deals with ELF4 (Homo sapiens, UniProt Q99607 1-663). As to conditions: protein: recombinant; tags: N-terminal GST; dsDNA, one strand shown. In a few lines: as §1
Another assay has as its target T3, ELK4 (Homo sapiens, UniProt P28324-2 1-405).
T3 sequence: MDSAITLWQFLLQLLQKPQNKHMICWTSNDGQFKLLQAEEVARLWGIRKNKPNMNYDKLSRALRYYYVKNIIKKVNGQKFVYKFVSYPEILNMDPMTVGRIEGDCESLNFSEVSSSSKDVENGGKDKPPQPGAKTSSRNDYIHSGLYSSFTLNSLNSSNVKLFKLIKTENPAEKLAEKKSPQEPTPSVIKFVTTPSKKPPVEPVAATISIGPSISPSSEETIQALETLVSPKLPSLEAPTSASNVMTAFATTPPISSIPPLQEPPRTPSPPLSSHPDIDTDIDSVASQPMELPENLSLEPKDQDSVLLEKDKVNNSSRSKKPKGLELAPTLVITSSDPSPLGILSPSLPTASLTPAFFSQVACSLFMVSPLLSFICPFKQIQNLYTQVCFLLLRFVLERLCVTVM
As to conditions: protein: recombinant; tags: N-terminal GST; dsDNA, one strand shown. The procedure, abridged:
as §1

The target of another assay is T4, ETV2 (Homo sapiens, UniProt O00321 1-342).
T4 sequence: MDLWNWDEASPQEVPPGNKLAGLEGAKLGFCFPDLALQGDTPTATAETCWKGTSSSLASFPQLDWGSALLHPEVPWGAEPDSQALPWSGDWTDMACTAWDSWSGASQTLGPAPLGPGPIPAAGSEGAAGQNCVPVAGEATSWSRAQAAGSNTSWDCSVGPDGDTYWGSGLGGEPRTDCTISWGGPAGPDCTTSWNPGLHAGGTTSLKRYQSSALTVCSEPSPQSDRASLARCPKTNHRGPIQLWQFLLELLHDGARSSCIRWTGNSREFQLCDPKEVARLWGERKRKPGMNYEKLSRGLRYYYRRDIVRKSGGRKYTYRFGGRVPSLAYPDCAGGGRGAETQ
The following applies: protein: recombinant; tags: N-terminal GST; dsDNA, one strand shown. In a few lines: as §1

The target of a further assay is T5, ELF3 (Homo sapiens, UniProt P78545 1-371).
T5 sequence: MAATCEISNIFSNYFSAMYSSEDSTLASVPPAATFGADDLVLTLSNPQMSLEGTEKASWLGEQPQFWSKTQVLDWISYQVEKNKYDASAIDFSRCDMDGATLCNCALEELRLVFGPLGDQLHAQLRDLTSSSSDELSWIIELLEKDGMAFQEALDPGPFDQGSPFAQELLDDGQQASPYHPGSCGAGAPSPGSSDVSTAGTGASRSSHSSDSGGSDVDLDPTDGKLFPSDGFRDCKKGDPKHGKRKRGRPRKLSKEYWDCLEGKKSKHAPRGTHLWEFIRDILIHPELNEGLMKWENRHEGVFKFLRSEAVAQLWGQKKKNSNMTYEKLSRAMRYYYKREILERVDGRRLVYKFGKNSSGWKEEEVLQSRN
As to conditions: protein: recombinant; tags: N-terminal GST; dsDNA, one strand shown. The procedure, abridged: as §1

A further assay addresses CRX (Homo sapiens, UniProt O43186 1-299). The following applies: protein: recombinant; tags: N-terminal GST; dsDNA, one strand shown. In a few lines:
as §1

Another assay concerns the target ETV1 (Homo sapiens, UniProt P50549 1-477). As to conditions: protein: recombinant; tags: N-terminal GST; dsDNA, one strand shown. The procedure, abridged: as §1

The text below walks through data of article PMC7862700, “An all-to-all approach to the identification of sequence-specific readers for epigenetic DNA modifications on cytosine”.

CRX, sequence (O43186 whole entry): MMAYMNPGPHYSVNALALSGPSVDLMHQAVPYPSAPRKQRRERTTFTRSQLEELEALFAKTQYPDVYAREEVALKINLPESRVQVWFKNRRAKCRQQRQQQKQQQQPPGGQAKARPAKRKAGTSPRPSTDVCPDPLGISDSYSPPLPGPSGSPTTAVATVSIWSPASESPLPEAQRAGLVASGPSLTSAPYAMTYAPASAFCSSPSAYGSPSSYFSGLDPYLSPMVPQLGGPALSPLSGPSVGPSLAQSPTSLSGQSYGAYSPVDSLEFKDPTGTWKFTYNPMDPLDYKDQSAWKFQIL
HSF1, sequence (Q00613 whole entry): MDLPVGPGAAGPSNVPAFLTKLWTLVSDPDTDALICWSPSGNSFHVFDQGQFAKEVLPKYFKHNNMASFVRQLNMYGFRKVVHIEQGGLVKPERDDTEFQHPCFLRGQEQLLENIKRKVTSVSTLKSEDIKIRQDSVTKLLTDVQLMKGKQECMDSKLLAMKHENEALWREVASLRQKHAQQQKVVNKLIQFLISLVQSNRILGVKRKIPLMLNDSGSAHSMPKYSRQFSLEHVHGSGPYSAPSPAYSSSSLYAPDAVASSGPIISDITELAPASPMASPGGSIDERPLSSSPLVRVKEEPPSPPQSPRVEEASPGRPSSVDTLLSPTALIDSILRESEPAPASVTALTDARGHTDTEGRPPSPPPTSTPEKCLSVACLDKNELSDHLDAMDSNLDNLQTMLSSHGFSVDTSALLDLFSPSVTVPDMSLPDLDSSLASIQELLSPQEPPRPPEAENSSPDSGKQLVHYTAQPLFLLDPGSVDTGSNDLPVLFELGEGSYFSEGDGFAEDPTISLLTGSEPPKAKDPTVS
ELF4, sequence (Q99607 whole entry): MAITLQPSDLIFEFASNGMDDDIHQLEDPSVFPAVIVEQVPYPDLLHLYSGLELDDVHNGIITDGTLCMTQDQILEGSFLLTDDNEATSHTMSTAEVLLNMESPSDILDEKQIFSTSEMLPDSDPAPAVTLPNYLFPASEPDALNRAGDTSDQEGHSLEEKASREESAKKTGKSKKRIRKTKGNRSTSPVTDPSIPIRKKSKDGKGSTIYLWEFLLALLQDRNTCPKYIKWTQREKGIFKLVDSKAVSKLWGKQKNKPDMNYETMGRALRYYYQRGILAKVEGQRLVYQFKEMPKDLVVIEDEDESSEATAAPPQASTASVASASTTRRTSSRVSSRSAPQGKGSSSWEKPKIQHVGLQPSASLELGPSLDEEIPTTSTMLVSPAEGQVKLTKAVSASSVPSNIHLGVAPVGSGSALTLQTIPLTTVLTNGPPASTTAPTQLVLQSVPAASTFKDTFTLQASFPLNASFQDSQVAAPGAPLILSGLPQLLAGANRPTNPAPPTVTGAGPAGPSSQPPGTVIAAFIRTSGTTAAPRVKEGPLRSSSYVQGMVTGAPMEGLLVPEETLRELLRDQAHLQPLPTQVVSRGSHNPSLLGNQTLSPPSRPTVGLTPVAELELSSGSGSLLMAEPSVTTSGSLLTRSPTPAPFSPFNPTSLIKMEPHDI
ETV5, sequence (P41161 whole entry): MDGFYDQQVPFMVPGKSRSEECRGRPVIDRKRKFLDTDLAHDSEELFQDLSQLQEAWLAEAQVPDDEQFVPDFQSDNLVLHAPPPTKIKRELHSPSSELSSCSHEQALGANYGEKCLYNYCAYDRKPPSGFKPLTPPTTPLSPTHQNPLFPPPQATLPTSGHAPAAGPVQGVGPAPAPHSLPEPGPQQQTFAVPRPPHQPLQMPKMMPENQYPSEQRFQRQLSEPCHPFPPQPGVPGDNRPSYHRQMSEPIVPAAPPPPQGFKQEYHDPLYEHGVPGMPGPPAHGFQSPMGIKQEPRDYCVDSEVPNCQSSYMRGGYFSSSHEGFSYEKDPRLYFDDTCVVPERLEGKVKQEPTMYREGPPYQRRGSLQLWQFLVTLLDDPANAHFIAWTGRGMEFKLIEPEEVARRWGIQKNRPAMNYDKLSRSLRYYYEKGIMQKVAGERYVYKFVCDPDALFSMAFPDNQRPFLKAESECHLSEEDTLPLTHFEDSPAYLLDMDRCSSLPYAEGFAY
ETV1, sequence (P50549 whole entry): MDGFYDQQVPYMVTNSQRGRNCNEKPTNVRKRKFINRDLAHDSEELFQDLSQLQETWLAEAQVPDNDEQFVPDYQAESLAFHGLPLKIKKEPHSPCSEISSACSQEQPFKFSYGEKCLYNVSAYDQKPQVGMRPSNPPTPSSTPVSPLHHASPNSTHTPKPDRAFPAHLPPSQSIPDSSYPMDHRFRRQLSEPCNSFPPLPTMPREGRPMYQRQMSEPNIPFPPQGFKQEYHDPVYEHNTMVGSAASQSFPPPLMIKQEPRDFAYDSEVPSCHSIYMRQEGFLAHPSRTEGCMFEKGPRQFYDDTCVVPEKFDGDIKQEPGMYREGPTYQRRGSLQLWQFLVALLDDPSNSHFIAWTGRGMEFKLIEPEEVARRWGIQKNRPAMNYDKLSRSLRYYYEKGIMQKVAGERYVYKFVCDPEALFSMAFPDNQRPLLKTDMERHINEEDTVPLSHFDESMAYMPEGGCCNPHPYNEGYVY

Regarding ACAATA, the binding signal was 1.13 fold enrichment (6-mer frequency, TF over GST control) in the assay with FEV; 1.15 fold enrichment (6-mer frequency, TF over GST control) with ETV5; 1.16 fold enrichment (6-mer frequency, TF over GST control) in the assay with HSF1; 1.12 fold enrichment (6-mer frequency, TF over GST control) with SPIC; 1.16 fold enrichment (6-mer frequency, TF over GST control) with ELF4; 1.22 fold enrichment (6-mer frequency, TF over GST control) with ELK4. In addition, the binding signal is 1.2 fold enrichment (6-mer frequency, TF over GST control) in the assay with ETV2; 1.33 fold enrichment (6-mer frequency, TF over GST control) with ELF3; 1.19 fold enrichment (6-mer frequency, TF over GST control) with CRX; 1.13 fold enrichment (6-mer frequency, TF over GST control) with ETV1.

For the sequence TTTACT, the binding signal with FEV is 1.41 fold enrichment (6-mer frequency, TF over GST control); with ETV5, 1.44 fold enrichment (6-mer frequency, TF over GST control); with HSF1, 1.69 fold enrichment (6-mer frequency, TF over GST control); in the assay with SPIC it was 1.44 fold enrichment (6-mer frequency, TF over GST control); with ELF4, 1.5 fold enrichment (6-mer frequency, TF over GST control); with ELK4 it was 1.66 fold enrichment (6-mer frequency, TF over GST control). For the same sequence, the binding signal with ETV2 is 1.29 fold enrichment (6-mer frequency, TF over GST control); with ELF3 it was 1.65 fold enrichment (6-mer frequency, TF over GST control); with CRX, 1.95 fold enrichment (6-mer frequency, TF over GST control); in the assay with ETV1 it was 1.48 fold enrichment (6-mer frequency, TF over GST control).

As for AACTCT, the binding signal with FEV was 1.31 fold enrichment (6-mer frequency, TF over GST control); in the assay with ETV5, 1.36 fold enrichment (6-mer frequency, TF over GST control); with HSF1 it was 1.4 fold enrichment (6-mer frequency, TF over GST control); in the assay with SPIC it was 1.6 fold enrichment (6-mer frequency, TF over GST control); with ELF4, 1.36 fold enrichment (6-mer frequency, TF over GST control); with ELK4, 1.24 fold enrichment (6-mer frequency, TF over GST control). For the same sequence, the binding signal was 1.24 fold enrichment (6-mer frequency, TF over GST control) in the assay with ETV2; 1.44 fold enrichment (6-mer frequency, TF over GST control) in the assay with ELF3; 1.37 fold enrichment (6-mer frequency, TF over GST control) in the assay with CRX; 1.36 fold enrichment (6-mer frequency, TF over GST control) with ETV1.

TCCCCT: the binding signal with FEV was 1.71 fold enrichment (6-mer frequency, TF over GST control); in the assay with ETV5 it was 1.72 fold enrichment (6-mer frequency, TF over GST control); in the assay with HSF1 it was 1.56 fold enrichment (6-mer frequency, TF over GST control); with SPIC it was 1.88 fold enrichment (6-mer frequency, TF over GST control); in the assay with ELF4, 1.83 fold enrichment (6-mer frequency, TF over GST control); with ELK4 it was 1.55 fold enrichment (6-mer frequency, TF over GST control). Also, the binding signal with ETV2 was 1.57 fold enrichment (6-mer frequency, TF over GST control); with ELF3 it was 1.78 fold enrichment (6-mer frequency, TF over GST control); with CRX, 1.92 fold enrichment (6-mer frequency, TF over GST control); in the assay with ETV1, 1.75 fold enrichment (6-mer frequency, TF over GST control).

Consider AATGCA, for which the binding signal with FEV was 1.31 fold enrichment (6-mer frequency, TF over GST control); with ETV5, 1.29 fold enrichment (6-mer frequency, TF over GST control); in the assay with HSF1, 1.11 fold enrichment (6-mer frequency, TF over GST control); in the assay with SPIC it was 1.28 fold enrichment (6-mer frequency, TF over GST control); with ELF4, 1.3 fold enrichment (6-mer frequency, TF over GST control); with ELK4, 1.31 fold enrichment (6-mer frequency, TF over GST control). For the same sequence, the binding signal with ETV2 is 1.25 fold enrichment (6-mer frequency, TF over GST control); with ELF3 it was 1.33 fold enrichment (6-mer frequency, TF over GST control); with CRX, 1.14 fold enrichment (6-mer frequency, TF over GST control); in the assay with ETV1, 1.25 fold enrichment (6-mer frequency, TF over GST control).

Consider ACGAAT, for which the binding signal was 1.17 fold enrichment (6-mer frequency, TF over GST control) with FEV; 1.14 fold enrichment (6-mer frequency, TF over GST control) in the assay with ETV5; 1.39 fold enrichment (6-mer frequency, TF over GST control) with HSF1; 1.16 fold enrichment (6-mer frequency, TF over GST control) with SPIC; 1.11 fold enrichment (6-mer frequency, TF over GST control) with ELF4; 1.2 fold enrichment (6-mer frequency, TF over GST control) with ELK4. Further, the binding signal was 1.15 fold enrichment (6-mer frequency, TF over GST control) in the assay with ETV2; 1.12 fold enrichment (6-mer frequency, TF over GST control) with ELF3; 1.21 fold enrichment (6-mer frequency, TF over GST control) with CRX; 1.14 fold enrichment (6-mer frequency, TF over GST control) in the assay with ETV1.

On to AAACAA, for which the binding signal is 1.28 fold enrichment (6-mer frequency, TF over GST control) in the assay with FEV; 1.28 fold enrichment (6-mer frequency, TF over GST control) with ETV5; 1.23 fold enrichment (6-mer frequency, TF over GST control) with HSF1; 1.33 fold enrichment (6-mer frequency, TF over GST control) with SPIC; 1.31 fold enrichment (6-mer frequency, TF over GST control) with ELF4; 1.28 fold enrichment (6-mer frequency, TF over GST control) with ELK4. Also, the binding signal in the assay with ETV2 is 1.31 fold enrichment (6-mer frequency, TF over GST control); with ELF3, 1.49 fold enrichment (6-mer frequency, TF over GST control); with CRX it was 1.06 fold enrichment (6-mer frequency, TF over GST control); with ETV1, 1.32 fold enrichment (6-mer frequency, TF over GST control).
